Screening results from PubChem BioAssay.
IMPase inh – IMPase inhibition in cells | P97697 | CHO-M1 cells, IP1 accumulation, HTRF TR-FRET ratio | 120,000 tested, under 10 active | AID 901 | inhibition (IP1 accumulation), % at 46.1 µM; active means well fitted curve in the direction sought with a large enough effect in the signal ratio, not every such curve was filed as active; inconclusive means small, poorly fitted or top-dose-only effect, or a change in a side signal; inactive means no such curve, though single readings can be large or run the other way; the % refers to the signal ratio;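 further: cells stimulated with carbachol in lithium chloride buffer; plate controls were DMSO basal wells for no effect and reference inhibitor wells for full effect; higher means more IMPase inhibition seen as more IP1 and lower FRET ratio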
Target sequence (P97697 whole entry, looked up): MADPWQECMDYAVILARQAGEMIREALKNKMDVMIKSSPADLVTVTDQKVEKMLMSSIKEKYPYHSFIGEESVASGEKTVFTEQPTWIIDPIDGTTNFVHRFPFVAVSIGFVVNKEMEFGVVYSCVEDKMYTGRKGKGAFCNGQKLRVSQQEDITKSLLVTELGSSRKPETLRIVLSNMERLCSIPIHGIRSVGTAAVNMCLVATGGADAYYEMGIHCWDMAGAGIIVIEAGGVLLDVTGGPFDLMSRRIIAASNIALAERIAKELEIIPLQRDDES
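Cellular IMPase inhibition is scored as a rise in cytosolic IP1, detected by competitive TR-FRET between d2-labelled IP1 and a europium anti-IP1 antibody. M1-expressing CHO cells were stimulated with carbachol for 30 min at 37C, with lithium (50 mM LiCl) present in the buffer.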
PNC inhibitor – perinucleolar compartment assembly inhibition | PC3M PTB-GFP, PNC prevalence imaging, 16 h; hits give low values | 3.1% of 140,000 active | activity change (PNC), negative = inhibition, % at 10 µM;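 active means readout at or below -70, meaning at least 70% loss of cells showing the perinucleolar compartment, a nuclear body marking cancer cells; inconclusive means readout between -30 and a set limit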;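 further: plate controls were DMSO wells for no effect and camptothecin positive control wells for full effect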
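Compounds are pinned in duplicate onto adhered PC3M cells stably expressing GFP-tagged PTB and incubated 16 h at 37 C. Cells are then fixed, nuclei stained with Hoechst, and PNC-positive cells counted.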
LMNA splice mod – LMNA splicing modulation. HeLa LMNA splicing GFP/RFP minigene ratio, 48 h. Potency, µM (series often up to 46.1 µM), for inactives: top-dose ratio change, negative = inhibition, hits mostly inhibitors. 0.01% of 200,000 active. AID 1487; active means well fitted inhibition curve with a large enough effect in the signal ratio, with a control signal flat, not every such curve was filed as active; inconclusive means small, poorly fitted or top-dose-only effect, or effect the other way, or a change in a side signal; the % refers to the signal ratio; further: potency means the concentration at half of the fitted maximal effect
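S3 HeLa stable clones carrying a lamin A-EGFP splicing minigene plus DsRed2 were seeded at 600 cells/well in Opti-MEM with 2% FBS, pin-dosed and incubated 48 h at 37°C. Acumen cytometry (488 nm) gave the GFP/RFP total-intensity ratio.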
Starred values were filed as active, the others as inactive; u = inconclusive; x = not tested or not shown; [ ] = remark or other dose. The sample as a whole holds a higher share of hits than the screen did. Unless noted, on the % scale 0 is the no-effect control and ±100 the full control effect.

SMILES | IMPase inh | PNC inhibitor | LMNA splice mod
CC(=O)Nc1ccccc1-c1nc2ccccc2nc1OCC(=O)c1ccc(Br)cc1 | 4 | u | 3%
CCC1=Nc2cc(C(=O)NCc3ccco3)ccc2Sc2ccc(Cl)cc21 | x | -100* | u
COc1ccccc1C1CC(=O)NC(C)=C1C(=O)OC(C)C (stereo not given) | x | x | 23%[46 µM]
COc1ccc(/C=C(\C#N)C(=O)NCc2cccs2)cc1OC | x | -15 | -13%
Clc1ccc(N2COC3c4cccc5cccc(c45)C32)cc1 (stereo not given) | 3 | -100* | u
C/C(Cl)=C\CNC(C)c1ccccc1 (stereo not given) | 4 | -8 | 2%
COC(=O)[C@@]1(Cc2ccc(OC)cc2)[C@@H]2C(=CC(=O)[C@H]2CC(=O)C(=O)N(C)C)CN1C(=O)c1ccccc1 | x | -10 | -27%
Cc1[nH]n(-c2ccccc2)c(=O)c1/C=N/N(c1ccccc1)c1ccccc1 | x | x | -10%[46 µM]
COc1ccc(Nc2oc(COc3ccc(OC)cc3)nc2C#N)cc1 | 16 | u | u
CCOc1ccc(NC(=O)CSc2nc3ccccc3c(=O)n2CCC(=O)NC2CCCCC2)cc1 | x | x | -13%[46 µM]
CNC(=O)CSc1cnc2ccccc2n1 | x | x | -8%[9.22 µM]
CCC(C)NC(=O)CN(c1ccc(OC)cc1)S(=O)(=O)c1ccc(NC(C)=O)cc1 (stereo not given) | -7 | -127* | 2%
CCOC(=O)NCC(C)(C)CNC(=O)OCC | -7 | -117* | 13%
COc1ccc(C(=O)C2CCCN(C3Cc4ccccc4C3)C2)c(OC)c1 (stereo not given) | x | x | 1%[46 µM]
COC(=O)c1c(-c2cccs2)csc1NC(=O)c1ccc(Br)cc1 | x | x | -6%[46 µM]
O=C(COc1ccccc1Cl)Nc1ccc(CN2CCCCC2)cc1 | x | x | -10%[46 µM]
CS(=O)(=O)N(Cc1ccc(Cl)cc1)c1ccc(C(=O)Nc2cccnc2)cc1 | 10 | u | u
Cc1cc(C(=O)COC(=O)c2ccc3c(c2)OCO3)c(C)n1CC1CCCO1 (stereo not given) | x | x | 9%[46 µM]
COCC(=O)Nc1cc(=O)n(C)c(=O)n1C | 18 | -84* | -9%
COc1ccc(NC(=S)NNS(=O)(=O)c2ccc3ccccc3c2)c(OC)c1 | x | x | -7%[46 µM]
O=C(CCC(=O)N(CC(=O)NC1CCCC1)Cc1ccc2c(c1)OCO2)Nc1nccs1 | x | x | -18%[46 µM]
CCN(CC)C(=O)c1cccc2c1C(=O)c1ccccc1-2 | 7 | u | -4%
COc1ccc(C(=O)Oc2c(C)occc2=O)cc1OC | -4 | u | 1%
COc1ccccc1NC(=O)c1oc2ccc(C)cc2c1C | 3 | -80* | -1%
COc1ccc(N(Cc2cccs2)C(=O)COc2cccc(Cl)c2)cc1 | x | x | 3%[46 µM]
SMILES | IMPase inh | PNC inhibitor | LMNA splice mod
COC(=O)c1cn(C)c2ccc(S(=O)(=O)N3CCCC3)cc2c1=O | -9 | -109* | u
COc1cc(OC)cc(C(=O)N[C@H](C(=O)Nc2ccccc2N2CCOCC2)C(C)C)c1 | -1 | -28 | -3%
Cc1nc2ccccc2n1CC(=O)NCc1ccccc1 | 4 | -103* | u
CCC(=O)Nc1nc2c(OC)ccc(C)c2s1 | -7 | 47 | u
Nc1nc(-c2ccccc2)cc(-c2ccccc2O)n1 | 6 | -26 | u
O=C(COc1ccccc1Cl)Nc1cnn(Cc2ccccc2)c1 | 2 | -94* | -13%
Cc1cc(NS(=O)(=O)c2ccc(NC(=O)CN3C(=O)c4ccccc4C3=O)cc2)nc(C)n1 | -2 | 1 | 6%
CCCC(=O)Nc1ccc(NC(=O)C2CC2)cn1 | -9 | 17 | -13%
COc1ccc(-c2nnc(SCC(=O)N3CCCCC3)o2)cc1 | 1 | x | x
Cc1ccc(S(=O)(=O)N(C)Cc2cc3ccccc3[nH]c2=O)cc1 | -1 | -99* | 8%
Cc1noc(C)c1C(=O)N1CCN(CCc2ccccc2)CC1 | 2 | -102* | 6%
CC1=C(C(=O)Nc2ccc(C)cc2C)C(c2cccn2C)n2ncnc2N1 (stereo not given) | x | x | 26%[46 µM]
Cc1ccn2cc(CSc3ccccc3)nc2c1 | 5 | -112* | -5%
Cc1ccc(/C=C/C(=O)O)cc1S(=O)(=O)N(CCO)CCO | x | -103* | -2%
COc1cccc(OCCCCn2c(-c3ccc(Cl)cc3)nc3ccccc3c2=O)c1 | 7 | x | x
CCOC(=O)c1ccc(COc2nc3ccccc3nc2-c2ccccc2NC(C)=O)o1 | 8 | -115* | 21%
Cc1nc2ccccc2c(=O)n1NC(=O)Nc1ccccc1 | -5 | 44 | 0%
CN(C)c1ccc(NC(=O)/C=C/c2ccccc2Cl)cc1 | 2 | 22 | -14%
O=C(Nc1ccccc1)N(Cc1cccs1)c1ccc(F)cc1 | x | x | 7%[46 µM]
O=C(COc1cccc(Br)c1)N/N=C1\CCCc2ccccc21 | x | x | -1%[46 µM]
COCCn1c(COc2ccc(OC)cc2)nc2ccccc21 | 13 | -30 | -11%
NNc1nc(-c2ccccc2)cc(-c2ccccc2O)n1 | 1 | -106* | u
CCCCn1c(=O)[nH]c(=O)c2c1nc(COC(=O)c1c(C)noc1C)n2CCC | 2 | -28 | 27%
COc1ccccc1NC(=O)CNC(=O)c1ccccc1C | 4 | -108* | -3%
O=C1CC(N2CCCN(C3CC(=O)N(c4ccc(F)cc4)C3=O)CC2)C(=O)N1c1ccc(F)cc1 (stereo not given) | 4 | -13 | -4%
SMILES | IMPase inh | PNC inhibitor | LMNA splice mod
COc1ccc(-c2cn3c(n2)sc2cc(C(=O)NCc4ccccc4)ccc23)cc1 | x | x | 10%[46 µM]
O=c1cc(-c2ccc(F)cc2F)[nH]c2ccccc12 | x | 15 | 0%
CC(=O)Oc1cccc(N2C(=O)c3ccccc3C2=O)c1 | x | -85* | 4%
CCN(CC)C(=O)c1sc2c(c1C)c(=O)n(-c1ccc(Cl)c(Cl)c1)c(=O)n2CC(=O)Nc1cccc(OC)c1 | x | x | -17%[46 µM]
Cc1ccc(-n2nnnc2SCC(=O)N2CCc3ccccc3C2)cc1 | -11 | -100* | -8%
NC(=S)N=Nc1c(O)n(Cc2ccccc2)c2ccccc12 | x | -100* | -14%
COC(=O)c1ccc2c(c1)S(=O)(=O)NC(=NCc1ccco1)S2 | 5 | 18 | -1%
COc1cccc(N2CCN(C(=O)c3cccc(NC(=O)c4nsc5ccccc45)c3)CC2)c1 | x | x | -6%[46 µM]
COC(=O)NC1(C(F)(F)F)C(=O)NC(C)=C1C(=O)OC (stereo not given) | -16 | -107* | -1%
O=C(NC1CCCc2ccccc21)c1cccnc1 (stereo not given) | -1 | -24 | -1%
Cc1cn(C)c(CC(=O)N2CCN(c3cccc(C(F)(F)F)c3)CC2)c1C(=O)O | x | x | -6%[46 µM]
Cc1ccc(NC(=O)Nc2cn(C)c(=O)c3ccccc23)c(Cl)c1 | x | x | -7%[46 µM]
Cc1ccc2nc(-c3ccccc3)nc(SC(C)C(=O)NCc3cccs3)c2c1 (stereo not given) | -11[1.84 µM] | 28 | -3%
O=C(NC1=NCCS1)C1CCCCC1 | x | x | 8%[46 µM]
Cc1ncoc1C(=O)Nc1nccs1 | u | 10 | 3%
c1ccc(CSc2nnc(SCc3ccccn3)s2)nc1 | 9 | -20 | 9%
